# Test results from the supplement of paper PMC12282887.
# ± gives the standard deviation of the averaged measurements.
# Experiments:
# Test in all cases: promoter activity interaction Z-score (Lux/OD deviation from empty-vector control); higher = stronger promoter induction by the compound
# [1] = tested on: E. coli BW25113 acrABp lux reporter
# Outline: (§1)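 E. coli BW25113, as wild type or one of three single-gene deletion strains, carried low-copy luxCDABE promoter reporters and grew in 40 µl LB Lennox in 384-well plates at 37°C, with OD600 and luminescence read every 30 min for 12 h. Each compound was run at four 1:2 dilutions in biological duplicates, integration spanned 0–8 h for wild type and 1–9 h for deletion strains, and wells under 10% of the median growth value were dropped. The score is the Z-transformed residual of growth-normalised luminescence fitted against a control.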
# [2] = tested on: E. coli BW25113 marRABp lux reporter
# Outline: as §1
# [3] = tested on: E. coli BW25113 micFp lux reporter
# Outline: as §1
# [4] = tested on: E. coli BW25113 ompFp lux reporter
# Outline: as §1
# [5] = tested on: E. coli BW25113 robp lux reporter
# Outline: as §1
# [6] = tested on: E. coli BW25113 soxSp lux reporter
# Outline: as §1
# [7] = tested on: E. coli BW25113 tolCp lux reporter
# Outline: as §1
# [8] = 0.13 µg/ml, genetic background: wild type
# [9] = 0.13 µg/ml, genetic background: ΔmarA
# [10] = 0.13 µg/ml, genetic background: Δrob
# [11] = 0.13 µg/ml, genetic background: ΔsoxS
# [12] = 0.26 µg/ml, genetic background: wild type
# [13] = 0.26 µg/ml, genetic background: ΔmarA
# [14] = 0.26 µg/ml, genetic background: Δrob
# [15] = 0.26 µg/ml, genetic background: ΔsoxS
# [16] = 0.52 µg/ml, genetic background: wild type
# [17] = 0.52 µg/ml, genetic background: ΔmarA
# [18] = 0.52 µg/ml, genetic background: Δrob
# [19] = 0.52 µg/ml, genetic background: ΔsoxS
# [20] = 0.0045 µg/ml, genetic background: wild type
# [21] = 0.0045 µg/ml, genetic background: ΔmarA
# [22] = 0.0045 µg/ml, genetic background: Δrob
# [23] = 0.0045 µg/ml, genetic background: ΔsoxS
# [24] = 0.009 µg/ml, genetic background: wild type
# [25] = 0.009 µg/ml, genetic background: ΔmarA
# [26] = 0.009 µg/ml, genetic background: Δrob
# [27] = 0.009 µg/ml, genetic background: ΔsoxS
smiles,measurement,setting,value
CNC(C)C1CCC(N)C(OC2C(N)CC(N)C(OC3OCC(C)(O)C(NC)C3O)C2O)O1 (centres undefined) [Gentamicin],promoter activity interaction Z-score,[1]; [8],-0.258 ± 0.098
same,promoter activity interaction Z-score,[1]; [9],0.731 ± 0.32
same,promoter activity interaction Z-score,[1]; [10],0.126 ± 0.055
same,promoter activity interaction Z-score,[1]; [11],0.158 ± 0.14
same,promoter activity interaction Z-score,[1]; [12],-0.117 ± 0.18
same,promoter activity interaction Z-score,[1]; [13],0.35 ± 0.15
same,promoter activity interaction Z-score,[1]; [14],0.483 ± 0.18
same,promoter activity interaction Z-score,[1]; [15],0.0843 ± 0.06
same,promoter activity interaction Z-score,[1]; [16],0.311 ± 0.023
same,promoter activity interaction Z-score,[1]; [17],0.396 ± 0.21
same,promoter activity interaction Z-score,[1]; [18],0.801 ± 0.45
same,promoter activity interaction Z-score,[1]; [19],0.744 ± 0.39
same,promoter activity interaction Z-score,[2]; [8],-0.229 ± 0.24
same,promoter activity interaction Z-score,[2]; [9],-0.193 ± 0.19
same,promoter activity interaction Z-score,[2]; [10],-0.0111 ± 0.062
same,promoter activity interaction Z-score,[2]; [11],0.027 ± 0.11
same,promoter activity interaction Z-score,[2]; [12],-0.22 ± 0.026
same,promoter activity interaction Z-score,[2]; [13],-0.108 ± 0.19
same,promoter activity interaction Z-score,[2]; [14],-0.0765 ± 0.087
same,promoter activity interaction Z-score,[2]; [15],0.17 ± 0.086
same,promoter activity interaction Z-score,[2]; [16],0.575 ± 0.65
same,promoter activity interaction Z-score,[2]; [17],0.543 ± 0.31
same,promoter activity interaction Z-score,[2]; [18],0.678 ± 1
same,promoter activity interaction Z-score,[2]; [19],0.166
same,promoter activity interaction Z-score,[3]; [8],-0.256 ± 0.0079
same,promoter activity interaction Z-score,[3]; [9],-0.00364 ± 0.024
same,promoter activity interaction Z-score,[3]; [10],-0.0412 ± 0.1
same,promoter activity interaction Z-score,[3]; [11],0.232 ± 0.23
same,promoter activity interaction Z-score,[3]; [12],-0.302 ± 0.26
same,promoter activity interaction Z-score,[3]; [13],0.035 ± 0.072
same,promoter activity interaction Z-score,[3]; [14],0.115 ± 0.15
same,promoter activity interaction Z-score,[3]; [15],0.509 ± 0.23
same,promoter activity interaction Z-score,[3]; [16],-0.614 ± 0.016
same,promoter activity interaction Z-score,[3]; [17],0.0535 ± 0.039
same,promoter activity interaction Z-score,[3]; [18],0.114 ± 0.013
same,promoter activity interaction Z-score,[3]; [19],0.235 ± 0.36
same,promoter activity interaction Z-score,[4]; [8],-0.504 ± 0.27
same,promoter activity interaction Z-score,[4]; [9],-0.192 ± 0.27
same,promoter activity interaction Z-score,[4]; [10],0.285 ± 0.14
same,promoter activity interaction Z-score,[4]; [11],0.28 ± 0.15
same,promoter activity interaction Z-score,[4]; [12],-1.09 ± 0.052
same,promoter activity interaction Z-score,[4]; [13],-0.0939 ± 0.49
same,promoter activity interaction Z-score,[4]; [14],-0.00259 ± 0.23
same,promoter activity interaction Z-score,[4]; [15],0.504 ± 0.56
same,promoter activity interaction Z-score,[4]; [16],-0.826
same,promoter activity interaction Z-score,[4]; [17],-0.127 ± 0.14
same,promoter activity interaction Z-score,[4]; [18],-0.414
same,promoter activity interaction Z-score,[4]; [19],0.191 ± 0.32
same,promoter activity interaction Z-score,[5]; [8],-0.805 ± 0.067
same,promoter activity interaction Z-score,[5]; [9],-0.513 ± 0.77
same,promoter activity interaction Z-score,[5]; [10],0.0663 ± 0.25
same,promoter activity interaction Z-score,[5]; [11],-0.014 ± 0.43
same,promoter activity interaction Z-score,[5]; [12],-0.862 ± 1.1
same,promoter activity interaction Z-score,[5]; [13],0.245 ± 0.6
same,promoter activity interaction Z-score,[5]; [14],-0.248 ± 0.75
same,promoter activity interaction Z-score,[5]; [15],0.869 ± 0.64
same,promoter activity interaction Z-score,[5]; [16],-1.31 ± 0.28
same,promoter activity interaction Z-score,[5]; [17],-0.148 ± 0.081
same,promoter activity interaction Z-score,[5]; [18],-1.14 ± 0.47
same,promoter activity interaction Z-score,[5]; [19],-0.192 ± 0.46
same,promoter activity interaction Z-score,[6]; [8],-0.176 ± 0.037
same,promoter activity interaction Z-score,[6]; [9],0.0574 ± 0.0087
same,promoter activity interaction Z-score,[6]; [10],0.128 ± 0.056
same,promoter activity interaction Z-score,[6]; [11],0.247 ± 0.13
same,promoter activity interaction Z-score,[6]; [12],-0.318 ± 0.11
same,promoter activity interaction Z-score,[6]; [13],-0.0384 ± 0.093
same,promoter activity interaction Z-score,[6]; [14],0.0805 ± 0.022
same,promoter activity interaction Z-score,[6]; [15],0.308 ± 0.14
same,promoter activity interaction Z-score,[6]; [16],-0.16 ± 0.27
same,promoter activity interaction Z-score,[6]; [17],-0.404 ± 0.039
same,promoter activity interaction Z-score,[6]; [18],-0.462 ± 0.067
same,promoter activity interaction Z-score,[6]; [19],0.162 ± 0.49
same,promoter activity interaction Z-score,[7]; [8],-0.827 ± 0.069
same,promoter activity interaction Z-score,[7]; [9],0.61 ± 0.68
same,promoter activity interaction Z-score,[7]; [10],-0.223 ± 0.083
same,promoter activity interaction Z-score,[7]; [11],0.974 ± 0.11
same,promoter activity interaction Z-score,[7]; [12],-0.519 ± 0.51
same,promoter activity interaction Z-score,[7]; [13],0.897 ± 0.19
same,promoter activity interaction Z-score,[7]; [14],0.252 ± 0.61
same,promoter activity interaction Z-score,[7]; [15],0.0714 ± 0.32
same,promoter activity interaction Z-score,[7]; [16],-0.626 ± 0.67
same,promoter activity interaction Z-score,[7]; [17],-0.251 ± 0.16
same,promoter activity interaction Z-score,[7]; [18],-0.791 ± 0.011
same,promoter activity interaction Z-score,[7]; [19],0.133 ± 0.12
C[C@H]1COc2c(N3CCN(C)CC3)c(F)cc3c(=O)c(C(=O)O)cn1c23 [Levofloxacin],promoter activity interaction Z-score,[1]; [20],0.161 ± 0.16
same,promoter activity interaction Z-score,[1]; [21],1.19 ± 0.57
same,promoter activity interaction Z-score,[1]; [22],0.765 ± 0.3
same,promoter activity interaction Z-score,[1]; [23],0.13 ± 0.43
same,promoter activity interaction Z-score,[1]; [24],1.49 ± 0.47
same,promoter activity interaction Z-score,[1]; [25],3.65 ± 2.5
same,promoter activity interaction Z-score,[1]; [26],3
same,promoter activity interaction Z-score,[1]; [27],0.933 ± 0.088
same,promoter activity interaction Z-score,[2]; [20],0.0777 ± 0.09
same,promoter activity interaction Z-score,[2]; [21],0.886 ± 0.81
same,promoter activity interaction Z-score,[2]; [22],0.457 ± 0.39
same,promoter activity interaction Z-score,[2]; [23],0.129 ± 0.058
same,promoter activity interaction Z-score,[2]; [24],1.81 ± 0.43
same,promoter activity interaction Z-score,[2]; [26],2.37
same,promoter activity interaction Z-score,[2]; [27],1.61 ± 0.18
same,promoter activity interaction Z-score,[3]; [20],-0.267 ± 0.3
same,promoter activity interaction Z-score,[3]; [21],0.407 ± 0.14
same,promoter activity interaction Z-score,[3]; [22],0.249 ± 0.18
same,promoter activity interaction Z-score,[3]; [23],0.076 ± 0.062
same,promoter activity interaction Z-score,[3]; [24],0.268 ± 0.26
same,promoter activity interaction Z-score,[3]; [25],0.154 ± 0.1
same,promoter activity interaction Z-score,[3]; [26],-0.048
same,promoter activity interaction Z-score,[3]; [27],0.58 ± 0.097
same,promoter activity interaction Z-score,[4]; [20],0.0942 ± 0.084
same,promoter activity interaction Z-score,[4]; [21],0.337 ± 0.47
same,promoter activity interaction Z-score,[4]; [22],0.283 ± 0.32
same,promoter activity interaction Z-score,[4]; [23],0.00971 ± 0.41
same,promoter activity interaction Z-score,[4]; [24],0.729 ± 0.33
same,promoter activity interaction Z-score,[4]; [25],1.02 ± 1.5
same,promoter activity interaction Z-score,[4]; [27],2.15 ± 2.1
